Here are results for one sequence from paper PMC7862700, “An all-to-all approach to the identification of sequence-specific readers for epigenetic DNA modifications on cytosine”.

What all share (assay): DAPPL (digital affinity profiling via proximity ligation, sequencing); 10 mM Tris-HCl pH 7.5, 50 mM NaCl, 1 mM DTT, 4% glycerol, room temperature, 30 min; GST-TFs on glutathione beads, 16-mer random dsDNA library, 0.1% formaldehyde crosslink after washing; high values mean tight binding
The target of one experiment is T1, FEV (Homo sapiens, UniProt Q99581 1-238).
T1 sequence: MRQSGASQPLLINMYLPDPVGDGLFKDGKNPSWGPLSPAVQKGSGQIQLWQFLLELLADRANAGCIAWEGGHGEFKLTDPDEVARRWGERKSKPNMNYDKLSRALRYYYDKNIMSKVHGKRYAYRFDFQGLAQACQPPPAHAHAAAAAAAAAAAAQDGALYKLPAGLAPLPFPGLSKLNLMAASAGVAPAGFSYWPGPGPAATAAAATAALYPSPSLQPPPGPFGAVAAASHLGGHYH
To be noted: protein: recombinant; tags: N-terminal GST; dsDNA, one strand shown. A digest of the protocol: (§1)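 Pools were built from human transcription factors expressed in yeast as GST fusions, captured on glutathione beads and DNA-barcoded, along with a tag-only sample. Incubation with 200 nmole of a 16-mer random double-stranded DNA library lasted 30 min at room temperature in Tris/NaCl/DTT/glycerol buffer, and was followed by washing, 0.1% formaldehyde crosslinking, proximity ligation, PCR amplification and Illumina NextSeq500 sequencing. Binding signal is the quotient of each hexamer's read frequency for a factor and its frequency for the tag-only sample.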

A further experiment deals with ETV5 (Homo sapiens, UniProt P41161 1-510). Conditions: protein: recombinant; tags: N-terminal GST; dsDNA, one strand shown. Put shortly: as §1
The next experiment concerns the target HSF1 (Homo sapiens, UniProt Q00613 1-529). To be noted: protein: recombinant; tags: N-terminal GST; chain copies: 3; dsDNA, one strand shown. A digest of the protocol: as §1
The next experiment deals with T2, SPIC (Homo sapiens, UniProt Q8N5J4 1-248).
T2 sequence: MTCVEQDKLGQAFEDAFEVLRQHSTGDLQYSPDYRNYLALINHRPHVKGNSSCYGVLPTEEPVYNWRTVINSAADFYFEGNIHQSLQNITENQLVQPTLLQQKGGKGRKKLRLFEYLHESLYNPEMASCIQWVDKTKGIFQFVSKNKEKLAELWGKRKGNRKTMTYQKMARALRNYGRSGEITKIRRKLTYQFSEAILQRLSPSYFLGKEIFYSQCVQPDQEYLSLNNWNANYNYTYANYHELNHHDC
Conditions: protein: recombinant; tags: N-terminal GST; dsDNA, one strand shown. A digest of the protocol: as §1

In the next experiment the target is ELF4 (Homo sapiens, UniProt Q99607 1-663). Conditions: protein: recombinant; tags: N-terminal GST; dsDNA, one strand shown. Put shortly:
as §1

In a further experiment the target is T3, ELK4 (Homo sapiens, UniProt P28324-2 1-405).
T3 sequence: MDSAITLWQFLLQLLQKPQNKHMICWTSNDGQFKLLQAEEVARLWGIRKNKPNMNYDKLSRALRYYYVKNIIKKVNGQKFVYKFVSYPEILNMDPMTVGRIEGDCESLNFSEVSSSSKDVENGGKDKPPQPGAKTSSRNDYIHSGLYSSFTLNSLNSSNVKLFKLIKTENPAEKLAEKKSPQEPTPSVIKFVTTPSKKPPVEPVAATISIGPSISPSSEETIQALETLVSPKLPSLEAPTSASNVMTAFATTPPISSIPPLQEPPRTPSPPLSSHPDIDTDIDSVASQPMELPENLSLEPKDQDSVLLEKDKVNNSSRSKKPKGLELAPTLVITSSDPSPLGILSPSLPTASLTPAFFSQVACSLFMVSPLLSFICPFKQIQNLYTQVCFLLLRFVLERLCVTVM
Conditions: protein: recombinant; tags: N-terminal GST; dsDNA, one strand shown. A digest of the protocol: as §1

For a further experiment, the target named is T4, ETV2 (Homo sapiens, UniProt O00321 1-342).
T4 sequence: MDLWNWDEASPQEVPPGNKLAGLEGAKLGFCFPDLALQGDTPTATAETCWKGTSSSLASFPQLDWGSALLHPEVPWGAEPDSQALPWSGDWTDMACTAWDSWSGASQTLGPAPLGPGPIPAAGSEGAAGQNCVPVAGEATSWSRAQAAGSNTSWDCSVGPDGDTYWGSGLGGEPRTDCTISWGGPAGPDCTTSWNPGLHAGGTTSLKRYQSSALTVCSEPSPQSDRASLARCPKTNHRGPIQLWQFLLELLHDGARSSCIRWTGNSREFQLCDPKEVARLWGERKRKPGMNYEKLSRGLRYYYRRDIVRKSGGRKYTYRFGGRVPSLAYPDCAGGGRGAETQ
Conditions: protein: recombinant; tags: N-terminal GST; dsDNA, one strand shown. Put shortly:
as §1

In a further experiment the target is T5, ELF3 (Homo sapiens, UniProt P78545 1-371).
T5 sequence: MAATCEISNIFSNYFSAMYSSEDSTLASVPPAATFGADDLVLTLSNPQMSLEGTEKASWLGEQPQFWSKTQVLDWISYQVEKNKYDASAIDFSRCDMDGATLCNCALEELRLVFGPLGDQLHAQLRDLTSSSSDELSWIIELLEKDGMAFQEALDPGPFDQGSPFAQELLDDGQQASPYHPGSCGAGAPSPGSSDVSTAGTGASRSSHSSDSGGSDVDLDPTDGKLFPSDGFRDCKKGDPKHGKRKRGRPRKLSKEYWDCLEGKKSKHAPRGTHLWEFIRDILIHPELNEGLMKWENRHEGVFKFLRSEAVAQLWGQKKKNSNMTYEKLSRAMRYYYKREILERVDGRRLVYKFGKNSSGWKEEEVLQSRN
To be noted: protein: recombinant; tags: N-terminal GST; dsDNA, one strand shown. Put shortly:
as §1

The target of the next experiment is CRX (Homo sapiens, UniProt O43186 1-299). To be noted: protein: recombinant; tags: N-terminal GST; dsDNA, one strand shown. A digest of the protocol: as §1
A further experiment concerns the target ETV1 (Homo sapiens, UniProt P50549 1-477). Conditions: protein: recombinant; tags: N-terminal GST; dsDNA, one strand shown. A digest of the protocol: as §1
For another experiment, the target named is T6, ERF (Homo sapiens, UniProt P50548 1-548).
T6 sequence: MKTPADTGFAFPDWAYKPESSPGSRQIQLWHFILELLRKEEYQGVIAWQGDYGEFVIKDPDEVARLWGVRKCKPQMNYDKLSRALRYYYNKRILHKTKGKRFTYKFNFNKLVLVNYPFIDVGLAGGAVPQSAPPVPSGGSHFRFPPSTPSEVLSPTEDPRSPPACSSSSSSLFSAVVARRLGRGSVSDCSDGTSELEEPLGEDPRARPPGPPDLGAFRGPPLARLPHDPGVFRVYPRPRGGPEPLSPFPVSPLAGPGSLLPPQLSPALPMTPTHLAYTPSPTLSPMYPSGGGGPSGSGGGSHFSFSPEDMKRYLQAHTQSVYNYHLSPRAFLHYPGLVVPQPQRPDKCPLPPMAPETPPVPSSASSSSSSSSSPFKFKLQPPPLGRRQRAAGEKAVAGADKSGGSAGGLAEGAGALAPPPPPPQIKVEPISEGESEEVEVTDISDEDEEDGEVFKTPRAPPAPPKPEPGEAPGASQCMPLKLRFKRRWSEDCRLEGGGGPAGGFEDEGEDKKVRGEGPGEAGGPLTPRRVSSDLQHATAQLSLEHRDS
Conditions: protein: recombinant; tags: N-terminal GST; dsDNA, one strand shown. A digest of the protocol:
as §1

Another experiment addresses T7, ETV3L (Homo sapiens, UniProt Q6ZN32 1-361).
T7 sequence: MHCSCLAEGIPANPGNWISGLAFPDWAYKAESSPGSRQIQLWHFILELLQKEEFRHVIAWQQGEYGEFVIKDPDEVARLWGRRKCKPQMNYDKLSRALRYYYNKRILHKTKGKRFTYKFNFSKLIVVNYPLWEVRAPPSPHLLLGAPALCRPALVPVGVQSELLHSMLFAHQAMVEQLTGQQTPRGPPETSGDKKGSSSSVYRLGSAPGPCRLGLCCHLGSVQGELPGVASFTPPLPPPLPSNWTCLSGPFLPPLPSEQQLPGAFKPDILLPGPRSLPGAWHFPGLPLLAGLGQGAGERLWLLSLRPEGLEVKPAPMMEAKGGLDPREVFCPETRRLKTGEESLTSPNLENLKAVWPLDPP
Conditions: protein: recombinant; tags: N-terminal GST; dsDNA, one strand shown. A digest of the protocol:
as §1

In the next experiment the target is T8, ETS2 (Homo sapiens, UniProt P15036 1-469).
T8 sequence: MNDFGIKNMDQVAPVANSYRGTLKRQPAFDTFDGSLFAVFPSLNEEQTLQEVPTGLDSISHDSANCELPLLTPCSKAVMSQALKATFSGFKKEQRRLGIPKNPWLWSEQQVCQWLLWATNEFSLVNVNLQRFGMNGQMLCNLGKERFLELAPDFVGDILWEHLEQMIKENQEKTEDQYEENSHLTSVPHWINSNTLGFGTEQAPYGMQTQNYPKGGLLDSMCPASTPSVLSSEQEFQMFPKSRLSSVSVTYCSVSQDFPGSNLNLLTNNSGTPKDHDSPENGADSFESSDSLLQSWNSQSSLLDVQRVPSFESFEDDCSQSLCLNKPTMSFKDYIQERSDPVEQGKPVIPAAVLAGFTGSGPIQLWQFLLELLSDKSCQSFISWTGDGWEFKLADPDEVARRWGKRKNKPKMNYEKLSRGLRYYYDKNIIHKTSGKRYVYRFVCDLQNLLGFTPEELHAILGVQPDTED
Conditions: protein: recombinant; tags: N-terminal GST; dsDNA, one strand shown. Put shortly: as §1

Another experiment concerns the target T9, SPDEF (Homo sapiens, UniProt O95238 1-335).
T9 sequence: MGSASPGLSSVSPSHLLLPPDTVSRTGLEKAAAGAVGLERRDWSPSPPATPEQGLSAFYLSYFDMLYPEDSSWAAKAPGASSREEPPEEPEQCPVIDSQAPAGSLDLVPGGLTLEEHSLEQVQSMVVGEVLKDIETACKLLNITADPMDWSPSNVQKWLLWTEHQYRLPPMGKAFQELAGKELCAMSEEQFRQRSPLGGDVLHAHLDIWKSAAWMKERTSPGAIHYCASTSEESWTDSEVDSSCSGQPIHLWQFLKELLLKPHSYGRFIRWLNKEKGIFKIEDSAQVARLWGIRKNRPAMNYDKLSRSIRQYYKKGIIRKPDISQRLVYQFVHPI
To be noted: protein: recombinant; tags: N-terminal GST; dsDNA, one strand shown. Put shortly: as §1

The target in another experiment is T10, ETV7 (Homo sapiens, UniProt Q9Y603 1-341).
T10 sequence: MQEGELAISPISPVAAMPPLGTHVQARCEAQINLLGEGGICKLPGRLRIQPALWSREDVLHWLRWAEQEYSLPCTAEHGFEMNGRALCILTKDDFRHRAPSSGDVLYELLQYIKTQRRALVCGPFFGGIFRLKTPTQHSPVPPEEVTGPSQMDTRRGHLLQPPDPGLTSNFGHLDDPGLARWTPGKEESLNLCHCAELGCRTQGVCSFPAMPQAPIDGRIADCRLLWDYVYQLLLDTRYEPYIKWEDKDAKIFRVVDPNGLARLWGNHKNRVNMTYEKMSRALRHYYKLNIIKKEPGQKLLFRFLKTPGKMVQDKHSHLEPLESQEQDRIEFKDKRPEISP
Conditions: protein: recombinant; tags: N-terminal GST; dsDNA, one strand shown. Put shortly:
as §1

Another experiment has as its target T11, ELF5 (Homo sapiens, UniProt Q9UKW6-2 1-255).
T11 sequence: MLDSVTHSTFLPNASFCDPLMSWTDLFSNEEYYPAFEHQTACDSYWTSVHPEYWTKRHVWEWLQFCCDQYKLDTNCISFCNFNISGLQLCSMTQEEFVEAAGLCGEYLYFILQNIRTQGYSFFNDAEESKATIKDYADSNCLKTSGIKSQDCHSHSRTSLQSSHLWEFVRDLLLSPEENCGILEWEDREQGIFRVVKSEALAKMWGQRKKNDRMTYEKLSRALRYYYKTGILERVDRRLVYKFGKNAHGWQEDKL
Conditions: protein: recombinant; tags: N-terminal GST; dsDNA, one strand shown. A digest of the protocol:
as §1

The next experiment concerns the target T12, ETV3 (Homo sapiens, UniProt P41162-2 1-143).
T12 sequence: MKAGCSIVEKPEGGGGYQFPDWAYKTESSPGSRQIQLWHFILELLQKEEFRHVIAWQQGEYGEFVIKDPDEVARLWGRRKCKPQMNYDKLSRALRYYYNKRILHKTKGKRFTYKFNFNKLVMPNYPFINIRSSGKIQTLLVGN
To be noted: protein: recombinant; tags: N-terminal GST; dsDNA, one strand shown. Put shortly:
as §1

A further experiment addresses ETV6 (Homo sapiens, UniProt P41212 1-452). Conditions: protein: recombinant; tags: N-terminal GST; dsDNA, one strand shown. Put shortly: as §1

Chain of CRX (O43186 whole entry): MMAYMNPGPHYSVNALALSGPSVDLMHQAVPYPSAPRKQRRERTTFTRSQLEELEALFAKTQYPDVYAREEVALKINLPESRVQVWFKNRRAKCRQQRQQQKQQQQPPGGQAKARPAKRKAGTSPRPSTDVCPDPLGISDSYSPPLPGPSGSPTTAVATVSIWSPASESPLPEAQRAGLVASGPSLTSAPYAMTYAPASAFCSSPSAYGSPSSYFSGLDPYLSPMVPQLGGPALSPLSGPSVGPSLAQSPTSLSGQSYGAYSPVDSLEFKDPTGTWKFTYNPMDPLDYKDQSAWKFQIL
Chain of ETV5 (P41161 whole entry): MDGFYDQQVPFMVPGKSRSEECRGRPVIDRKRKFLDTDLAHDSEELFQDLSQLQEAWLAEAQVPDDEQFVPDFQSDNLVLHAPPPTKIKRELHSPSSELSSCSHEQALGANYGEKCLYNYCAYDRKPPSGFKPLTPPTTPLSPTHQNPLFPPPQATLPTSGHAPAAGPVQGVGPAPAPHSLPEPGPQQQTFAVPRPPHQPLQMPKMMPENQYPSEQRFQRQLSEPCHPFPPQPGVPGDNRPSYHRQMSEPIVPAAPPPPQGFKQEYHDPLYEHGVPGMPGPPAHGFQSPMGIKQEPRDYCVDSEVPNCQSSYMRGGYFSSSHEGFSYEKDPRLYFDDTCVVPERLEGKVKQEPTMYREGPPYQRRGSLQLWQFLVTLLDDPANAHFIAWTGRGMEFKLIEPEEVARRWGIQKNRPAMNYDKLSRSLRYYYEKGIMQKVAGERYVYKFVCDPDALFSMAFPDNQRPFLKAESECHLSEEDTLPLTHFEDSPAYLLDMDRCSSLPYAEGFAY
Chain of ETV1 (P50549 whole entry): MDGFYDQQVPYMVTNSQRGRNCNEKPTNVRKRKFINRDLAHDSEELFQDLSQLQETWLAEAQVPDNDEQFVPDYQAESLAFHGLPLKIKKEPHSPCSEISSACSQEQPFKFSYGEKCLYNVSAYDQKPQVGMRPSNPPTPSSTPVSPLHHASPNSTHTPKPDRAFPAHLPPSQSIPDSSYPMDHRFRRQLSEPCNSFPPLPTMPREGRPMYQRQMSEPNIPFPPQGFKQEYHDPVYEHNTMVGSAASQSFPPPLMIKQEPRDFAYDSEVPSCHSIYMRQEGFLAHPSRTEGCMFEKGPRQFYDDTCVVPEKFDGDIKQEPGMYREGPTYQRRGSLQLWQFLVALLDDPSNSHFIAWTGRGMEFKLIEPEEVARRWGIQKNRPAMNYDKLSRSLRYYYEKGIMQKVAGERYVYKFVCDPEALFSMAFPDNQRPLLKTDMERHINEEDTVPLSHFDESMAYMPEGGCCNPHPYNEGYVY
Chain of HSF1 (Q00613 whole entry): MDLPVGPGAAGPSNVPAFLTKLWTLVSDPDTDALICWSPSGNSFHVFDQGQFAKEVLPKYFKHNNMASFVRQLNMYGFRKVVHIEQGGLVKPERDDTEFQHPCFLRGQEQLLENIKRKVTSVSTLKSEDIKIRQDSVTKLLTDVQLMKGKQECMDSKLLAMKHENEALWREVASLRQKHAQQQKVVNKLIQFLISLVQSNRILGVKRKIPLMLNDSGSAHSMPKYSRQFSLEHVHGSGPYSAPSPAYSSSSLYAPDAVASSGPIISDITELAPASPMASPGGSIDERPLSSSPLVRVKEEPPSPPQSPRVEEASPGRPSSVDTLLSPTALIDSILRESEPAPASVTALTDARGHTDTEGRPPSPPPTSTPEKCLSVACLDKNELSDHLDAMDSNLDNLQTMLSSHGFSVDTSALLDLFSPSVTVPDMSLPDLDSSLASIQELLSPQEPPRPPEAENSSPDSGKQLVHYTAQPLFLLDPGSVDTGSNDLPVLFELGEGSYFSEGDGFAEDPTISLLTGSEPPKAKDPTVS
Chain of ELF4 (Q99607 whole entry): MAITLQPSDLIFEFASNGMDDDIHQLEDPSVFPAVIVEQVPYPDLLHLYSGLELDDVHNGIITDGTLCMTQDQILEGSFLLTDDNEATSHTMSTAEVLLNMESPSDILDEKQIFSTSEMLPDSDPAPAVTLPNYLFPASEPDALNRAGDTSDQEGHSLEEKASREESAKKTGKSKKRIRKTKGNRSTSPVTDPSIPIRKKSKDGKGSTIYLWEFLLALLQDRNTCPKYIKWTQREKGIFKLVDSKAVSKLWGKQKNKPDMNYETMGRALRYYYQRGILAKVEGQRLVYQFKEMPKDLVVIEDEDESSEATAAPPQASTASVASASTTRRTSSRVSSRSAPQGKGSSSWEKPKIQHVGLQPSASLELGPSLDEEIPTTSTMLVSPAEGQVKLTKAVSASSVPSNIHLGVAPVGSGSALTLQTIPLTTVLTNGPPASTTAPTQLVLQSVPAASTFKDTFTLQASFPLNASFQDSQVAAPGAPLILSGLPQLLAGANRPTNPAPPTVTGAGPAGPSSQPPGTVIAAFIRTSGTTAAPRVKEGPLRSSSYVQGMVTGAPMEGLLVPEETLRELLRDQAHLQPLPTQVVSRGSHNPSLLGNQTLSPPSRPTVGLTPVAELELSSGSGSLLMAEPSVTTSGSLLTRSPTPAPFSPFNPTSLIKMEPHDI
Chain of ETV6 (P41212 whole entry): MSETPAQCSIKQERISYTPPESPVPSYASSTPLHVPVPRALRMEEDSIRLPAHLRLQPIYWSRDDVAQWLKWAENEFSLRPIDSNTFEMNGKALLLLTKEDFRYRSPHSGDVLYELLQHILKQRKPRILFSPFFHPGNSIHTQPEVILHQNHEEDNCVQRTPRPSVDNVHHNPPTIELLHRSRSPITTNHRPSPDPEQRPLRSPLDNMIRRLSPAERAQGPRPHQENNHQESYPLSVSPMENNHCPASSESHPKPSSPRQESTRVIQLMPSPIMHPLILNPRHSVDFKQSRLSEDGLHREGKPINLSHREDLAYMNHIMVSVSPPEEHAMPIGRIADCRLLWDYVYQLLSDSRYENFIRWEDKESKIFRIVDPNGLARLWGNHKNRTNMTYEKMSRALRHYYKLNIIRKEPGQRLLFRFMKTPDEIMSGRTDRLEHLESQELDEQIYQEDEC

For GTAAAC, the binding signal in the experiment with FEV was 1.17 fold enrichment (6-mer frequency, TF over GST control); in the experiment with ETV5, 1.18 fold enrichment (6-mer frequency, TF over GST control); with HSF1, 1.03 fold enrichment (6-mer frequency, TF over GST control); with SPIC it was 1.23 fold enrichment (6-mer frequency, TF over GST control); with ELF4, 1.23 fold enrichment (6-mer frequency, TF over GST control); with ELK4 it was 1.27 fold enrichment (6-mer frequency, TF over GST control). The binding signal with ETV2 was 1.15 fold enrichment (6-mer frequency, TF over GST control); in the experiment with ELF3 it was 1.38 fold enrichment (6-mer frequency, TF over GST control); with CRX it was 1.07 fold enrichment (6-mer frequency, TF over GST control); with ETV1, 1.22 fold enrichment (6-mer frequency, TF over GST control); with ERF, 1.27 fold enrichment (6-mer frequency, TF over GST control); with ETV3L, 1.18 fold enrichment (6-mer frequency, TF over GST control). The binding signal with ETS2 was 1.28 fold enrichment (6-mer frequency, TF over GST control); with SPDEF, 1.17 fold enrichment (6-mer frequency, TF over GST control); in the experiment with ETV7, 1.18 fold enrichment (6-mer frequency, TF over GST control); with ELF5, 1.22 fold enrichment (6-mer frequency, TF over GST control); in the experiment with ETV3, 1.3 fold enrichment (6-mer frequency, TF over GST control); with ETV6 it was 1.21 fold enrichment (6-mer frequency, TF over GST control).
